Consider 1 sequence from paper PMC7862700, “An all-to-all approach to the identification of sequence-specific readers for epigenetic DNA modifications on cytosine”.

What all share (experiment): DAPPL (digital affinity profiling via proximity ligation, sequencing); 10 mM Tris-HCl pH 7.5, 50 mM NaCl, 1 mM DTT, 4% glycerol, room temperature, 30 min; GST-TFs on glutathione beads, 16-mer random dsDNA library, 0.1% formaldehyde crosslink after washing; high values mean tight binding
In one test the target is T1, FEV (Homo sapiens, UniProt Q99581 1-238).
T1 sequence: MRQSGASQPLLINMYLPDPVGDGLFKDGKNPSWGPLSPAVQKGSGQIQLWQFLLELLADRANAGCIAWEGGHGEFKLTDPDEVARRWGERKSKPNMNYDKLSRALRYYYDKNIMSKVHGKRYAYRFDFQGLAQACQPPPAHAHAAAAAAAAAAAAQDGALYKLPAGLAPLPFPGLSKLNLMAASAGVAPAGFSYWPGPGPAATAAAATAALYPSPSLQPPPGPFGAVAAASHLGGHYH
The settings on record: protein: recombinant; tags: N-terminal GST; dsDNA, one strand shown. In outline:
(§1)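 Beads coated with glutathione captured GST-fused human transcription factors that had been expressed in yeast, and the factors were then given DNA barcodes and pooled with a tag-only sample. The pools were incubated with 200 nmole of a random double-stranded 16-mer DNA library in Tris/NaCl/DTT/glycerol buffer for 30 min at room temperature, washed, crosslinked with 0.1% formaldehyde and proximity-ligated with BsaI/T4 ligase at 37 °C for 1 h. PCR amplification and Illumina NextSeq500 sequencing came last. Binding signal is each hexamer's read frequency for a factor divided by its frequency for the tag-only sample.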

The next test concerns the target ETV5 (Homo sapiens, UniProt P41161 1-510). The settings on record: protein: recombinant; tags: N-terminal GST; dsDNA, one strand shown. A digest of the protocol: as §1
The target of a further test is HSF1 (Homo sapiens, UniProt Q00613 1-529). The settings on record: protein: recombinant; tags: N-terminal GST; chain copies: 3; dsDNA, one strand shown. In outline:
as §1

For another test, the target named is T2, SPIC (Homo sapiens, UniProt Q8N5J4 1-248).
T2 sequence: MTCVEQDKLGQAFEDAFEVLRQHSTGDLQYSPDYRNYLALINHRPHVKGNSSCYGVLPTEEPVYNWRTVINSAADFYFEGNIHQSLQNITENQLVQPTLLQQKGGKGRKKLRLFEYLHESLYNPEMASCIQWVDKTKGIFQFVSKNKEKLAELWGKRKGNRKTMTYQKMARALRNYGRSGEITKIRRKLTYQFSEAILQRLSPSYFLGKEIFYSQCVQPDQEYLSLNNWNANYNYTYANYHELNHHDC
The settings on record: protein: recombinant; tags: N-terminal GST; dsDNA, one strand shown. A digest of the protocol:
as §1

A further test has as its target ELF4 (Homo sapiens, UniProt Q99607 1-663). The settings on record: protein: recombinant; tags: N-terminal GST; dsDNA, one strand shown. In outline:
as §1

A further test has as its target T3, ELK4 (Homo sapiens, UniProt P28324-2 1-405).
T3 sequence: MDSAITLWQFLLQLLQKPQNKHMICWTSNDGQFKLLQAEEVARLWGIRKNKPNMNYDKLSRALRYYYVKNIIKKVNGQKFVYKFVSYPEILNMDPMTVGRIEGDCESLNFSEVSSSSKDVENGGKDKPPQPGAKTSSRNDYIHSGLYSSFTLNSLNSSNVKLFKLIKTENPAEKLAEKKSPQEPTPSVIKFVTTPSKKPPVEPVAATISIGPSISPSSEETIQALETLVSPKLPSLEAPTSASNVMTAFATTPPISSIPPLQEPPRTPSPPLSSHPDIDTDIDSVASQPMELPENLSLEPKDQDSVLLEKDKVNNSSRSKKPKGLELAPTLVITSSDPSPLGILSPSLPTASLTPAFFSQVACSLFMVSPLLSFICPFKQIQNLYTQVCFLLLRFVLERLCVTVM
The settings on record: protein: recombinant; tags: N-terminal GST; dsDNA, one strand shown. In outline: as §1

The next test concerns the target T4, ETV2 (Homo sapiens, UniProt O00321 1-342).
T4 sequence: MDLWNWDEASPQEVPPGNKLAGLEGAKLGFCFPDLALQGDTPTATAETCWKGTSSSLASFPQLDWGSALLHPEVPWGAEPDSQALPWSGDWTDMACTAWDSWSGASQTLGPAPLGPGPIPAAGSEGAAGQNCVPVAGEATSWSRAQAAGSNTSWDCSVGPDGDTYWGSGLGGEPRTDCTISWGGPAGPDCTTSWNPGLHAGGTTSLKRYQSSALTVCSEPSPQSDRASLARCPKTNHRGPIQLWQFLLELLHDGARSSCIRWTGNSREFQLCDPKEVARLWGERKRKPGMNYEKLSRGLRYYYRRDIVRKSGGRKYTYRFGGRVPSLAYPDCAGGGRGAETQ
The settings on record: protein: recombinant; tags: N-terminal GST; dsDNA, one strand shown. In outline: as §1

Another test addresses T5, ELF3 (Homo sapiens, UniProt P78545 1-371).
T5 sequence: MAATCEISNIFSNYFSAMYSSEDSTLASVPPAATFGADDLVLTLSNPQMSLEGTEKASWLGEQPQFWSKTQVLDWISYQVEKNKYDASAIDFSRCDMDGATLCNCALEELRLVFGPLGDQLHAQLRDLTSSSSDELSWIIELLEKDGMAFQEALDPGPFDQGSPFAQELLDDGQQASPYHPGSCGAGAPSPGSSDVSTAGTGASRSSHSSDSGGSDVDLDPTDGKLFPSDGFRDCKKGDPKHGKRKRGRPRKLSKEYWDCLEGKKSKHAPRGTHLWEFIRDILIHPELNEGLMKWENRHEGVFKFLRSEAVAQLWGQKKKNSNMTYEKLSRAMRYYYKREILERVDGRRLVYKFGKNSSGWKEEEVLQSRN
The settings on record: protein: recombinant; tags: N-terminal GST; dsDNA, one strand shown. In outline:
as §1

For the next test, the target named is CRX (Homo sapiens, UniProt O43186 1-299). The settings on record: protein: recombinant; tags: N-terminal GST; dsDNA, one strand shown. In outline:
as §1

Another test concerns the target ETV1 (Homo sapiens, UniProt P50549 1-477). The settings on record: protein: recombinant; tags: N-terminal GST; dsDNA, one strand shown. In outline:
as §1

The next test concerns the target T6, ERF (Homo sapiens, UniProt P50548 1-548).
T6 sequence: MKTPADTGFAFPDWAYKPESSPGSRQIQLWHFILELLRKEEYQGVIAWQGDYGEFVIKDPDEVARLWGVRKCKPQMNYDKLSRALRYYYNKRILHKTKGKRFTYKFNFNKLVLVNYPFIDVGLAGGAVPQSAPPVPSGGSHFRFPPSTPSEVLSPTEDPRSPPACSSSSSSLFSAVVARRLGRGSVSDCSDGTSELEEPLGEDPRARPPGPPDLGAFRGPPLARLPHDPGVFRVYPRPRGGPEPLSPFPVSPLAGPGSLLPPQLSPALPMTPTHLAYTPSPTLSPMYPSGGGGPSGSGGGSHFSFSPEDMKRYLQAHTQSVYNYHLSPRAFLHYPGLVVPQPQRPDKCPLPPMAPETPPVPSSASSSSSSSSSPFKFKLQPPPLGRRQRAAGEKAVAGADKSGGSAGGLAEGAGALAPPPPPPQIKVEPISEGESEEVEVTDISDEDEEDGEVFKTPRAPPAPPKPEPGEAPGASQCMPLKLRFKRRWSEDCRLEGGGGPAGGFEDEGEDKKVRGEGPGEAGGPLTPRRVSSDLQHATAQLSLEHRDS
The settings on record: protein: recombinant; tags: N-terminal GST; dsDNA, one strand shown. A digest of the protocol: as §1

For the next test, the target named is T7, ETV3L (Homo sapiens, UniProt Q6ZN32 1-361).
T7 sequence: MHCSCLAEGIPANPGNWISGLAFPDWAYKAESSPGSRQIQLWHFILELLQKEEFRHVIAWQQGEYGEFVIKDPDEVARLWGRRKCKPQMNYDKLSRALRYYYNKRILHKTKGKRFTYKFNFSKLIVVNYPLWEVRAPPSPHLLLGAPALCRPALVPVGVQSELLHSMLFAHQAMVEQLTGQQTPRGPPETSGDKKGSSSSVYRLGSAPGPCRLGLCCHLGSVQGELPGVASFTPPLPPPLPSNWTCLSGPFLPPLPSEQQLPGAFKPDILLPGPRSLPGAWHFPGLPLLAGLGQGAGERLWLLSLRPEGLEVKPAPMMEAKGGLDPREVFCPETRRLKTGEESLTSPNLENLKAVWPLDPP
The settings on record: protein: recombinant; tags: N-terminal GST; dsDNA, one strand shown. A digest of the protocol: as §1

The target in the next test is T8, ETS2 (Homo sapiens, UniProt P15036 1-469).
T8 sequence: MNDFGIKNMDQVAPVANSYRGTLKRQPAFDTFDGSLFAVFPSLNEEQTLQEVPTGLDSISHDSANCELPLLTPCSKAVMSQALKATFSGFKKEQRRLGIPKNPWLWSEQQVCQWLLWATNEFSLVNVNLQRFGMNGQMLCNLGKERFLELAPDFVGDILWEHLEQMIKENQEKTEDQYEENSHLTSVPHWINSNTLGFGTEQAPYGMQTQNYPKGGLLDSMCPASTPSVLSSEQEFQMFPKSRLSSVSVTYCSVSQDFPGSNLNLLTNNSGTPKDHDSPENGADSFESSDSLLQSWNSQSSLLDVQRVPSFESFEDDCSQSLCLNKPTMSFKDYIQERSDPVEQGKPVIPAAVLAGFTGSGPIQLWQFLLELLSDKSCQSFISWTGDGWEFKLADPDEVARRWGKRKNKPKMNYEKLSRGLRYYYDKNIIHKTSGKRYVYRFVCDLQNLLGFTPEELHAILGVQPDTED
The settings on record: protein: recombinant; tags: N-terminal GST; dsDNA, one strand shown. A digest of the protocol: as §1

The target of the next test is T9, SPDEF (Homo sapiens, UniProt O95238 1-335).
T9 sequence: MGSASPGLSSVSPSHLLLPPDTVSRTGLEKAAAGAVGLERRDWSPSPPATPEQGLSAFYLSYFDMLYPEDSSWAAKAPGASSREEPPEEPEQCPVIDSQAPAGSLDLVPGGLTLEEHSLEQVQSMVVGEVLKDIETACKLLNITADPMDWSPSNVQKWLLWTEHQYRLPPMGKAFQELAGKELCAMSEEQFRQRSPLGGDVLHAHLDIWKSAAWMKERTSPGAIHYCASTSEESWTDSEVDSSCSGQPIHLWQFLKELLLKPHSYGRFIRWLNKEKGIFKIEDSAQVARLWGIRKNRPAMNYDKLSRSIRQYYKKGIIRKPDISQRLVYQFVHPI
The settings on record: protein: recombinant; tags: N-terminal GST; dsDNA, one strand shown. A digest of the protocol:
as §1

For a further test, the target named is T10, ETV7 (Homo sapiens, UniProt Q9Y603 1-341).
T10 sequence: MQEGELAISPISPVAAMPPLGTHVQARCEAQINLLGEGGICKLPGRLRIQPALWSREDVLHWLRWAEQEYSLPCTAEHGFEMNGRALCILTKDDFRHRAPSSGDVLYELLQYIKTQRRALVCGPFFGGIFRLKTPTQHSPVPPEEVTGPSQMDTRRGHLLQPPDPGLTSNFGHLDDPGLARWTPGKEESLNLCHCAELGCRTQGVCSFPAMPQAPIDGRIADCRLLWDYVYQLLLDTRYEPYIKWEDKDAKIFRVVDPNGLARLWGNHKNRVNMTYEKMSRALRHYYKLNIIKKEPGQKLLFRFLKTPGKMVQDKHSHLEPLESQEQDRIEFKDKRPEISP
The settings on record: protein: recombinant; tags: N-terminal GST; dsDNA, one strand shown. A digest of the protocol: as §1

Another test has as its target T11, ELF5 (Homo sapiens, UniProt Q9UKW6-2 1-255).
T11 sequence: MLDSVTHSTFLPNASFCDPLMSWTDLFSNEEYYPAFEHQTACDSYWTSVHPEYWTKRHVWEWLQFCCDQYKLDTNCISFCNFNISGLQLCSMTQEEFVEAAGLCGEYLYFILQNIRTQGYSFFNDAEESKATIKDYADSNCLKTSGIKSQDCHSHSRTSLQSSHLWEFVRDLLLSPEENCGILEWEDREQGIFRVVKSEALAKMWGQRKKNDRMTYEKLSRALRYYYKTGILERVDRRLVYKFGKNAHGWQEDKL
The settings on record: protein: recombinant; tags: N-terminal GST; dsDNA, one strand shown. In outline:
as §1

The next test deals with T12, ETV3 (Homo sapiens, UniProt P41162-2 1-143).
T12 sequence: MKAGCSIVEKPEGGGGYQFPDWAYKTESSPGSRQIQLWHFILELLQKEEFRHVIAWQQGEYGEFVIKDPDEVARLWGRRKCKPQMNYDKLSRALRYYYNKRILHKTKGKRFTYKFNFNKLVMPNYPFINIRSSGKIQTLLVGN
The settings on record: protein: recombinant; tags: N-terminal GST; dsDNA, one strand shown. In outline:
as §1

Another test has as its target ETV6 (Homo sapiens, UniProt P41212 1-452). The settings on record: protein: recombinant; tags: N-terminal GST; dsDNA, one strand shown. A digest of the protocol:
as §1

ETV1, sequence (P50549 whole entry): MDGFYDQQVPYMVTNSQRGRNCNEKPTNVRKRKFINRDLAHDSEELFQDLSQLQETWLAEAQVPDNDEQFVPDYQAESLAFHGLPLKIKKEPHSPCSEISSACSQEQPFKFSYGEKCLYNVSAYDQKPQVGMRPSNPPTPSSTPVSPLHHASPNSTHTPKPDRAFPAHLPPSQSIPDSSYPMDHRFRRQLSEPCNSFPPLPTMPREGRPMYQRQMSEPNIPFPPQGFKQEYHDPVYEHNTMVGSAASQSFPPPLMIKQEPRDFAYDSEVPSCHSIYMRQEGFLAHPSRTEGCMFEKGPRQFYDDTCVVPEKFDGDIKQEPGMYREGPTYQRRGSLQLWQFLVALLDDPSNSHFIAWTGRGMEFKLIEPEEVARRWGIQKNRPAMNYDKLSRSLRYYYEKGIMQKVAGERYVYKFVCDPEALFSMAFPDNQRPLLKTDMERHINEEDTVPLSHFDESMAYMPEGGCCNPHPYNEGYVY
ELF4, sequence (Q99607 whole entry): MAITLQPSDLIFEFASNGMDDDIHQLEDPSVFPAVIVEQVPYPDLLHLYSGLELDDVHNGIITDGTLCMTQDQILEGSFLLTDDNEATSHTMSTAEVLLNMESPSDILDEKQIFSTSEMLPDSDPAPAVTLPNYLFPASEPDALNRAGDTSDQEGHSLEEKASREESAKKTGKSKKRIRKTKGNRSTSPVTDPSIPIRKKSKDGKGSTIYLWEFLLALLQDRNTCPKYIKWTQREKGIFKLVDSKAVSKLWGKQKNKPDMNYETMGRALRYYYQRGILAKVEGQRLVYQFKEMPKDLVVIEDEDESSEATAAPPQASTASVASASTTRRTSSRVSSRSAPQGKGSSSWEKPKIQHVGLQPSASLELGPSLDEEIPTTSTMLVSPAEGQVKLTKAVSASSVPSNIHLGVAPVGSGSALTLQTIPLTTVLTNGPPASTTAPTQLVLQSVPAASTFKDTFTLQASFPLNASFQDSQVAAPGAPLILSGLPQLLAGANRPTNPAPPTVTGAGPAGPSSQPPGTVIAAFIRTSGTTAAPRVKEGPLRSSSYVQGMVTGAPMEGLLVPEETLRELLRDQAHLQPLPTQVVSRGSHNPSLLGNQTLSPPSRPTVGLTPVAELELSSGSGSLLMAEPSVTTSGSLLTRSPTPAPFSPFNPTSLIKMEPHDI
CRX, sequence (O43186 whole entry): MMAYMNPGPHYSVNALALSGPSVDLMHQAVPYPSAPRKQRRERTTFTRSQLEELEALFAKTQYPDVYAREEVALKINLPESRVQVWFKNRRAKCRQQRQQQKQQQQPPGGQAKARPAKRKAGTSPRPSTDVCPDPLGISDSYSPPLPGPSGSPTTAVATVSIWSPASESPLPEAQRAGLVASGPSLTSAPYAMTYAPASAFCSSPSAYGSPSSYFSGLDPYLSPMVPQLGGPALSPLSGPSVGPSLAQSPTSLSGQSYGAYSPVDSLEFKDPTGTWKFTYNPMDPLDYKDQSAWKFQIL
ETV5, sequence (P41161 whole entry): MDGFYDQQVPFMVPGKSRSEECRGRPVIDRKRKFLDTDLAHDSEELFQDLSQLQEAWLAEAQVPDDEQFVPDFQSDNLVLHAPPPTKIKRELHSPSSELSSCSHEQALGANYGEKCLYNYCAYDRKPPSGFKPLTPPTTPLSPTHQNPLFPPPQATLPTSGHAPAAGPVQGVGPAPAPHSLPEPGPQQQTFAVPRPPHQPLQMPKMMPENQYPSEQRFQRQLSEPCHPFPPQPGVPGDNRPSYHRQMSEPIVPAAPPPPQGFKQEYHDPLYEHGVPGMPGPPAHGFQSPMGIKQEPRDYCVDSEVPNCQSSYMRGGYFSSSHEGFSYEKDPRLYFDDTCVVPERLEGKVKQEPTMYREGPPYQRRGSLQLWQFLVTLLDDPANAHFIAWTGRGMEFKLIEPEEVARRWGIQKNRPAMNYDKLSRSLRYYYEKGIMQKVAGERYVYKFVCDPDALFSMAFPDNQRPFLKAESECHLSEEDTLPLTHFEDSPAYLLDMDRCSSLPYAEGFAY
ETV6, sequence (P41212 whole entry): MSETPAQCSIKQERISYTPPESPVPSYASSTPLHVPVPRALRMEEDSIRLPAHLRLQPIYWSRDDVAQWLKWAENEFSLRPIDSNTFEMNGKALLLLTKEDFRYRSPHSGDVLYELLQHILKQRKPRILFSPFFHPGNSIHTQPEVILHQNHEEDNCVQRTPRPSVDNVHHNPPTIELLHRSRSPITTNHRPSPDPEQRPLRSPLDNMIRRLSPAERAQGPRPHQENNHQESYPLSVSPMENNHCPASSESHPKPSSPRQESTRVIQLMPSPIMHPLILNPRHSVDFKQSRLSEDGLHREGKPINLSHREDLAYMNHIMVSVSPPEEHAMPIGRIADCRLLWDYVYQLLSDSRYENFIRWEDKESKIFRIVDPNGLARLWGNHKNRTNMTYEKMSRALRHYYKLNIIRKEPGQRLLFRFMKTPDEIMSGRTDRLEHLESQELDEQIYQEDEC
HSF1, sequence (Q00613 whole entry): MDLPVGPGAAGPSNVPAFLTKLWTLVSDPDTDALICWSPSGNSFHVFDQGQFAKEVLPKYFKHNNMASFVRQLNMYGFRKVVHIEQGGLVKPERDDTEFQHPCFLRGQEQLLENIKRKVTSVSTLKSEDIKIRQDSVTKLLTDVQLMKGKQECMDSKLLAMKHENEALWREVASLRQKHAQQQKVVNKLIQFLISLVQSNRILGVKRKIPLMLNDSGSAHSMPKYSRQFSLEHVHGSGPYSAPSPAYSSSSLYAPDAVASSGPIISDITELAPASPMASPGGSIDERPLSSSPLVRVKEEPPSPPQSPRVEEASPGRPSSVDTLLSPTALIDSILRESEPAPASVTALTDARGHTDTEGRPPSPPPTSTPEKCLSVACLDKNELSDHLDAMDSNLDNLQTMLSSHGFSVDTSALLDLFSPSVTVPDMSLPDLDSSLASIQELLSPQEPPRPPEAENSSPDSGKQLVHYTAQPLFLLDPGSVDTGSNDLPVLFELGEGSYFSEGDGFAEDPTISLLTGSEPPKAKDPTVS

In the case of CATCTC, the binding signal was 1.2 fold enrichment (6-mer frequency, TF over GST control) in the test with FEV; 1.29 fold enrichment (6-mer frequency, TF over GST control) with ETV5; 1.26 fold enrichment (6-mer frequency, TF over GST control) with HSF1; 1.46 fold enrichment (6-mer frequency, TF over GST control) in the test with SPIC; 1.26 fold enrichment (6-mer frequency, TF over GST control) with ELF4; 1.42 fold enrichment (6-mer frequency, TF over GST control) with ELK4. Besides, the binding signal with ETV2 is 1.4 fold enrichment (6-mer frequency, TF over GST control); with ELF3, 1.23 fold enrichment (6-mer frequency, TF over GST control); with CRX, 1.16 fold enrichment (6-mer frequency, TF over GST control); in the test with ETV1, 1.26 fold enrichment (6-mer frequency, TF over GST control); with ERF, 1.25 fold enrichment (6-mer frequency, TF over GST control); with ETV3L it was 1.32 fold enrichment (6-mer frequency, TF over GST control). Besides, the binding signal with ETS2 was 1.36 fold enrichment (6-mer frequency, TF over GST control); in the test with SPDEF, 1.24 fold enrichment (6-mer frequency, TF over GST control); with ETV7 it was 1.15 fold enrichment (6-mer frequency, TF over GST control); in the test with ELF5, 1.22 fold enrichment (6-mer frequency, TF over GST control); with ETV3, 1.29 fold enrichment (6-mer frequency, TF over GST control); in the test with ETV6, 1.26 fold enrichment (6-mer frequency, TF over GST control).
